PubChem BioAssay AID1159580 (chemical genetic matrix, 2015)
The whole screen tested about 5,500 compounds, of which about 2,000 (36%) were called active. About 18% were inconclusive and are not listed. No stated cut-off is given here; in the data, active means normalized growth mostly below about 0.91 (no sharp cut-off); inconclusive means no clear call, values can overlap the other calls; inactive means mostly above about 0.92. The list shows a part of the results.

Experiment: chemical genetic growth profiling, strain panel (AID 1159580);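 further: tested at 20 µM; growth read once vehicle control cultures reached saturation at 30 °C; 1 = growth at the plate median or of vehicle wells; lower values mean less growth of the strain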
Settings: S. cerevisiae deletion strains, growth OD
[1] = locus YHR030C, strain SLT2, active compounds read low
[2] = locus YHR079C, strain IRE1, active compounds read low
[3] = locus YJL095W, strain BCK1, active compounds read low
[4] = locus YJR066W, strain TOR1, active compounds read low
[5] = locus YLR113W, strain HOG1, active compounds read low
[6] = locus YNL183C, strain NPR1, active compounds read low
[7] = locus YOR231W, strain MKK1, active compounds read low
[8] = locus YPL256C, strain CLN2, active compounds read low

Measured: normalized growth

CN1CCC(=C2c3ccccc3C=Cc3ccccc32)CC1
inactive: locus YAL013W, strain DEP1, active compounds read low 0.966 | locus YAL040C, strain CLN3, active compounds read low 0.99 | locus YCL061C, strain MRC1 (second series), active compounds read low 0.99 | locus YDR150W, strain NUM1, active compounds read low 1 | locus YDR363W, strain ESC2, active compounds read low 1 | locus YER002W, strain NOP16, active compounds read low 0.995 | locus YGR078C, strain PAC10, active compounds read low 1 | locus YGR229C, strain SMI1, active compounds read low 0.959 | [1] 0.965 | [2] 0.967 | [3] 0.968 | [4] 0.942 | [5] 0.942 | locus YMR307W, strain GAS1, active compounds read low 1.01 | locus YNL175C, strain NOP13, active compounds read low 0.986 | [6] 0.914 | locus YNL197C, strain WHI3, active compounds read low 1.01 | locus YNL224C, strain SQS1, active compounds read low 0.995 | locus YNL322C, strain KRE1, active compounds read low 0.993 | locus YOR083W, strain WHI5 (second series), active compounds read low 1.01 | [7] 0.965 | locus YPL055C, strain LGE1, active compounds read low 0.973 | [8] 0.932

CN1CCC(=C2c3ccccc3CCc3sccc32)CC1
active: locus YHR013C, strain ard1, active compounds read low 0.842
inactive: locus YAL021C, strain ccr4, active compounds read low 0.91 | locus YAL026C, strain drs2, active compounds read low 0.956 | locus YAL030W, strain snc1, active compounds read low 0.987 | locus YBL061C, strain skt5, active compounds read low 0.967 | locus YBR009C, strain hhf1, active compounds read low 0.986 | locus YBR023C, strain chs3, active compounds read low 0.969 | locus YBR171W, strain sec66, active compounds read low 0.961 | locus YBR231C, strain swc5, active compounds read low 0.965 | locus YBR279W, strain paf1, active compounds read low 0.959 | locus YCL011C, strain gbp2, active compounds read low 0.958 | locus YCL016C, strain dcc1, active compounds read low 0.948 | locus YCL069W, strain vba3, active compounds read low 0.977 | locus YCR088W, strain abp1, active compounds read low 0.979 | locus YDL005C, strain med2, active compounds read low 0.968 | locus YDL040C, strain nat1, active compounds read low 0.98 | locus YDR001C, strain nth1, active compounds read low 0.96 | locus YDR069C, strain doa4, active compounds read low 0.905 | locus YDR137W, strain rgp1, active compounds read low 1.08 | locus YDR159W, strain sac3, active compounds read low 0.952 | locus YDR195W, strain ref2 0.954 | locus YDR297W, strain sur2, active compounds read low 0.976 | locus YDR334W, strain swr1, active compounds read low 0.972 | locus YDR335W, strain msn5, active compounds read low 0.949 | locus YDR392W, strain spt3, active compounds read low 0.93 | locus YEL003W, strain gim4, active compounds read low 0.982 | locus YEL037C, strain rad23, active compounds read low 0.975 | locus YEL061C, strain CIN8 (second series), active compounds read low 0.967 | locus YER015W, strain faa2, active compounds read low 0.967 | locus YER016W, strain bim1, active compounds read low 0.995 | locus YER111C, strain swi4, active compounds read low 0.954 | locus YER155C, strain BEM2 (second series), active compounds read low 0.933 | locus YFR010W, strain ubp6, active compounds read low 0.961 | locus YGL167C, strain pmr1, active compounds read low 0.969 | locus YGL173C, strain kem1, active compounds read low 0.972 | locus YGL227W, strain vid30, active compounds read low 0.941 | locus YGL240W, strain doc1, active compounds read low 0.998 | locus YGL253W, strain hxk2, active compounds read low 0.977 | locus YHR027C, strain rpn1, active compounds read low 0.954 | [1] 0.943 | [2] 0.97 | locus YHR142W, strain chs7, active compounds read low 0.951 | locus YJL092W, strain hpr5, active compounds read low 0.975 | locus YJL095W, strain BCK1 (second series), active compounds read low 0.973 | [3] 1.02 | locus YJL115W, strain asf1, active compounds read low 0.922 | locus YJL129C, strain trk1, active compounds read low 0.967 | locus YJL154C, strain vps35, active compounds read low 0.968 | locus YJL164C, strain tpk1, active compounds read low 0.968 | locus YJL166W, strain qcr8, active compounds read low 0.98 | [4] 0.941 | locus YKL160W, strain elf1, active compounds read low 0.935 | locus YKR026C, strain gcn3, active compounds read low 0.966 | locus YKR091W, strain srl3, active compounds read low 0.964 | locus YLL001W, strain dnm1, active compounds read low 0.987 | locus YLL026W, active compounds read low 0.982 | locus YLL041C, strain sdh2, active compounds read low 0.961 | locus YLR027C, strain aat2, active compounds read low 0.95 | [5] 1.01 | locus YLR221C, strain rsa3, active compounds read low 0.997 | locus YLR258W, strain gsy2, active compounds read low 0.966 | locus YLR262C, strain YPT6 (second series), active compounds read low 1.01 | locus YLR320W, strain mms22, active compounds read low 0.98 | locus YLR342W, strain FKS1, active compounds read low 0.973 | locus YLR357W, strain rsc2, active compounds read low 0.946 | locus YLR370C, strain arc18, active compounds read low 0.96 | locus YLR384C, strain iki3, active compounds read low 0.967 | locus YML120C, strain ndi1, active compounds read low 0.97 | locus YMR058W, strain fet3, active compounds read low 0.955 | locus YMR125W, strain sto1, active compounds read low 0.933 | locus YMR129W, active compounds read low 0.979 | locus YMR205C, strain PFK2, active compounds read low 0.958 | locus YMR231W, strain pep5, active compounds read low 0.979 | locus YNL071W, strain lat1, active compounds read low 0.958 | [6] 0.97 | locus YNL209W, strain ssb2, active compounds read low 0.962 | locus YNL248C, strain rpa49, active compounds read low 0.955 | locus YNL322C, strain KRE1 (second series), active compounds read low 0.936 | locus YNR049C, strain mso1, active compounds read low 0.97 | locus YOR001W, strain rrp6, active compounds read low 0.948 | locus YOR070C, strain gyp1, active compounds read low 0.98 | locus YOR080W, strain dia2, active compounds read low 0.975 | locus YOR083W, strain WHI5, active compounds read low 0.913 | locus YOR106W, strain vam3, active compounds read low 0.889 | [7] 0.969 | locus YOR265W, strain rbl2, active compounds read low 0.969 | locus YOR270C, strain vph1, active compounds read low 0.872 | locus YOR290C, strain snf2, active compounds read low 0.916 | locus YPL051W, strain arl3, active compounds read low 0.956 | locus YPL078C, strain atp4, active compounds read low 0.957 | locus YPL106C, strain sse1, active compounds read low 0.942 | locus YPL240C, strain hsp82, active compounds read low 0.967 | [8] 0.963
